In PubChem BioAssay (NCI) one finds growth data, which are given here for eight compounds.

Assay in all cases: NCI-60 one-dose screen, 48 h (100 = growth as untreated, 0 = no growth, -100 = all killed)
The subject of one experiment is HCT-15 colon. To be noted: 10 µM unless noted.
The next experiment concerns HT29 colon. To be noted: 10 µM unless noted.
Another experiment relates to SNB-75 CNS. The conditions noted are these: 10 µM unless noted.
A further experiment has as its system SNB-19 CNS. To be noted: 10 µM unless noted.
The test system of another experiment is U251 CNS. The conditions noted are these: 10 µM unless noted.
The next experiment deals with PC-3 prostate. The conditions noted are these: 10 µM unless noted.
Another experiment relates to UACC-62 melanoma. To be noted: 10 µM unless noted.
The next experiment concerns LOX IMVI melanoma. To be noted: 10 µM.
In the next experiment the test system is SK-MEL-28 melanoma. The conditions noted are these: 10 µM unless noted.
A further experiment has as its system SK-MEL-2 melanoma. The conditions noted are these: 10 µM unless noted.
In a further experiment the test system is EKVX NSCLC. The conditions noted are these: 10 µM unless noted.
The subject of a further experiment is SN12C renal. To be noted: 10 µM unless noted.
For another experiment, the system named is UO-31 renal. The conditions noted are these: 10 µM unless noted.
In a further experiment the test system is TK-10 renal. The conditions noted are these: 10 µM unless noted.
The next experiment deals with ACHN renal. To be noted: 10 µM unless noted.
The subject of a further experiment is CAKI-1 renal. The conditions noted are these: 10 µM unless noted.
For a further experiment, the system named is A498 renal. The conditions noted are these: 10 µM unless noted.
Another experiment concerns CCRF-CEM leukemia. To be noted: 10 µM unless noted.
Another experiment concerns SK-MEL-5 melanoma. The conditions noted are these: 10 µM unless noted.
The next experiment has as its system MOLT-4 leukemia. To be noted: 10 µM unless noted.

Compounds without any hit were thinned out: in the full panel of roughly 83,000, 20% have a hit.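 Each cell line was grown in a 96-well plate and treated with one concentration of compound for 48 hours. Values below 10 were considered active.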 A number with no mark means an inactive call. The source made the active and inactive calls.

Regarding `COc1ccc(C(=O)/C=C/c2ccc(Cl)c(Cl)c2)cc1S(N)(=O)=O`, the growth is -37.9% (active) in the experiment on HCT-15 colon; -50.3% (active) in the experiment on HT29 colon; 6.46% (active) in the experiment on SNB-75 CNS; 5.07% (active) with SNB-19 CNS; -95.8% (active) in the experiment on U251 CNS; 10.1% in the experiment on PC-3 prostate. In addition, the growth is -4.38% (active) in the experiment on UACC-62 melanoma; -69% (active) in the experiment with LOX IMVI melanoma; -33.7% (active) in the experiment with SK-MEL-28 melanoma; 66.9% in the experiment with SK-MEL-2 melanoma; 24.1% in the experiment with EKVX NSCLC; -2.78% (active) in the experiment with SN12C renal. Further, the growth is -80.5% (active) in the experiment with UO-31 renal; 5.47% (active) with TK-10 renal; -69.7% (active) in the experiment with ACHN renal; -7.4% (active) in the experiment with CAKI-1 renal; 109% with A498 renal; 12.4% with CCRF-CEM leukemia.

Consider `Cc1cnc(C(=O)NNc2nc3cc(F)ccc3n3c(C(=O)N4CC5CC(C4)N5)ccc23)cn1`, for which the growth with HCT-15 colon was 32.4%; with HT29 colon it was 41.5%; with SNB-75 CNS it was 71.6%; with SNB-19 CNS, 35.2%; with U251 CNS, 22.9%; in the experiment on PC-3 prostate, 47.2%. Also, the growth in the experiment with UACC-62 melanoma is 2.81% (active); in the experiment with LOX IMVI melanoma, 16%; with SK-MEL-28 melanoma, 30.3%; with SK-MEL-2 melanoma, 53%; with EKVX NSCLC, 23.1%; with SN12C renal, 32.1%. In addition, the growth with UO-31 renal was 23.3%; in the experiment on TK-10 renal, 41.2%; in the experiment on ACHN renal it was 15.6%; in the experiment on CAKI-1 renal it was 23.1%; with A498 renal, 88.6%; in the experiment with CCRF-CEM leukemia, 17%.

Take `O=C(Nc1ccc(C(F)(F)F)cc1)Nc1ccc2oc(=O)ccc2c1`: the growth was 10.1% in the experiment on HCT-15 colon; 9.84% (active) in the experiment on HT29 colon; 44.1% in the experiment on SNB-75 CNS; 29.5% with SNB-19 CNS; -0.283% (active) in the experiment on U251 CNS; 13.6% in the experiment with PC-3 prostate. Further, the growth with UACC-62 melanoma is 28%; with LOX IMVI melanoma, -83.8% (active); in the experiment with SK-MEL-28 melanoma it was 37.6%; with SK-MEL-2 melanoma, 30%; with EKVX NSCLC, 12.2%; with UO-31 renal it was -10.3% (active). Further, the growth with TK-10 renal is 36.1%; in the experiment on ACHN renal, 6.95% (active); in the experiment with CAKI-1 renal, 22.9%; in the experiment on A498 renal, 27.4%; with CCRF-CEM leukemia, 16.1%.

Turning to `CN1CCN(Cc2ccc(C(=O)Nc3cccc(C#Cc4cccc5[nH]nc(N)c45)c3)cc2C(F)(F)F)CC1`, the growth was -93.9% (active) in the experiment with HCT-15 colon; -50.3% (active) in the experiment with HT29 colon; -82.5% (active) with SNB-75 CNS; -89.7% (active) in the experiment on SNB-19 CNS; -79.2% (active) in the experiment on U251 CNS; -22.9% (active) with PC-3 prostate. The growth was -88% (active) in the experiment on UACC-62 melanoma; -92% (active) in the experiment with LOX IMVI melanoma; -97.4% (active) with SK-MEL-28 melanoma; -88.9% (active) in the experiment on SK-MEL-2 melanoma; -93.6% (active) in the experiment with EKVX NSCLC; -98.2% (active) in the experiment on UO-31 renal. For the same compound, the growth in the experiment on TK-10 renal is -96% (active); with ACHN renal it was -98.3% (active); in the experiment on CAKI-1 renal, -88.5% (active); in the experiment with CCRF-CEM leukemia it was -20% (active).

In the case of `O=C(Cn1c2c(sc1=O)[C@H]1[C@@H](O)[C@@H](O)[C@H](O)[C@@H]1CS2)N1CCOCC1`, the growth is 107% with HCT-15 colon; 106% in the experiment on HT29 colon; 82.3% in the experiment on SNB-75 CNS; 103% in the experiment on SNB-19 CNS; 99.2% in the experiment on U251 CNS; 102% in the experiment on SK-MEL-5 melanoma. Besides, the growth in the experiment with UACC-62 melanoma is 101%; with SK-MEL-28 melanoma, 107%; in the experiment with SK-MEL-2 melanoma, 100%; in the experiment with EKVX NSCLC, 100%; in the experiment on SN12C renal, 102%; with UO-31 renal it was 91.1%. The growth with TK-10 renal was 88.2%; in the experiment with ACHN renal, 102%; in the experiment on CAKI-1 renal, 94.7%; in the experiment with A498 renal, 99.3%; in the experiment with MOLT-4 leukemia, 118%.

In the case of `O=C(NNc1nc2cc(F)ccc2n2c(CN3CC4CNCC4C3)ccc12)c1ccncn1` (stereo not drawn), the growth with HCT-15 colon is 28.9%; in the experiment on HT29 colon, 31.7%; in the experiment with SNB-75 CNS, 49%; with SNB-19 CNS, 22.2%; with U251 CNS, 9.87% (active); in the experiment on PC-3 prostate, 32.6%. The growth with UACC-62 melanoma is -13.4% (active); with LOX IMVI melanoma it was 6.59% (active); in the experiment on SK-MEL-28 melanoma it was 23.2%; in the experiment with SK-MEL-2 melanoma, 42.7%; in the experiment with EKVX NSCLC, 12.7%; in the experiment with SN12C renal, 7.46% (active). Besides, the growth in the experiment with UO-31 renal was 15.6%; with TK-10 renal, 29.9%; in the experiment on ACHN renal, 8.07% (active); with CAKI-1 renal, 12.1%; in the experiment on CCRF-CEM leukemia, 12.7%.

As for `CN1CCN(c2ccc(C(=O)/C=C/c3cc(C(F)(F)F)cc(C(F)(F)F)c3)cc2)CC1`, the growth in the experiment on HCT-15 colon was -84.2% (active); with HT29 colon it was -3.47% (active); with SNB-75 CNS, -82.3% (active); in the experiment on SNB-19 CNS, -85% (active); in the experiment on U251 CNS it was -94.9% (active); in the experiment with PC-3 prostate, -26.4% (active). Also, the growth was -85.4% (active) with UACC-62 melanoma; -89.7% (active) in the experiment with LOX IMVI melanoma; -96.8% (active) in the experiment on SK-MEL-28 melanoma; -86.2% (active) with SK-MEL-2 melanoma; -73.2% (active) in the experiment with EKVX NSCLC; -79.8% (active) with SN12C renal. For the same compound, the growth in the experiment with UO-31 renal was -92.5% (active); with TK-10 renal, -88.7% (active); in the experiment on ACHN renal it was -99.2% (active); with CAKI-1 renal, -73.7% (active); in the experiment on A498 renal, -70% (active); with CCRF-CEM leukemia, 5.57% (active).

Take `COc1ccc(-c2nnc3ccc(N/N=C/c4ccc(C)cc4)nn23)cc1`: the growth in the experiment with HCT-15 colon was 50%; in the experiment on HT29 colon, 82.6%; in the experiment with SNB-75 CNS, -38.6% (active); in the experiment with SNB-19 CNS, 92.6%; in the experiment with U251 CNS, 44.9%; with PC-3 prostate, 72.2%. The growth in the experiment on UACC-62 melanoma is 88.9%; in the experiment with LOX IMVI melanoma, 23.7%; with SK-MEL-28 melanoma, 93.6%; in the experiment with SK-MEL-2 melanoma it was 108%; in the experiment on EKVX NSCLC, 68.2%; in the experiment with SN12C renal it was 76.9%. Moreover, the growth is 33.5% with UO-31 renal; 82.7% in the experiment on TK-10 renal; 59% in the experiment with ACHN renal; 54.6% with CAKI-1 renal; 91.8% in the experiment on CCRF-CEM leukemia.
